Compound activity (PubChem)
The full list was thinned out, with hits kept by preference.
NOMO-1 viab = STK33 inhibitor candidate reducing NOMO-1 cell viability; NOMO-1 AML viability, CellTiter-Glo luminescence, 72 h; inhibition, % (concentration not given with the values); 7.5% of 37,000 active; in the data active = inhibition above about 80%
PD-1 reversal = reversal of PD-1 mediated T-cell inhibition; AID 2316; activation, % (no concentration beside the values); 29,000 tested, under 10 active; primary human CD4 T cells, PD-L1 beads, CellTiter-Glo 96 h; call rule not given here;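 note: 0% = median vehicle wells and 100% = positive control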
STK33 kin inh = blocks human STK33 kinase activity | 0.44% of 27,000 active | inhibition, % at 12.5 µM | Q9BYT3 | ADP-Glo luminescence, MBP substrate | AID 2322; in the data active = inhibition above about 20%
Target sequence (Q9BYT3 whole entry, looked up): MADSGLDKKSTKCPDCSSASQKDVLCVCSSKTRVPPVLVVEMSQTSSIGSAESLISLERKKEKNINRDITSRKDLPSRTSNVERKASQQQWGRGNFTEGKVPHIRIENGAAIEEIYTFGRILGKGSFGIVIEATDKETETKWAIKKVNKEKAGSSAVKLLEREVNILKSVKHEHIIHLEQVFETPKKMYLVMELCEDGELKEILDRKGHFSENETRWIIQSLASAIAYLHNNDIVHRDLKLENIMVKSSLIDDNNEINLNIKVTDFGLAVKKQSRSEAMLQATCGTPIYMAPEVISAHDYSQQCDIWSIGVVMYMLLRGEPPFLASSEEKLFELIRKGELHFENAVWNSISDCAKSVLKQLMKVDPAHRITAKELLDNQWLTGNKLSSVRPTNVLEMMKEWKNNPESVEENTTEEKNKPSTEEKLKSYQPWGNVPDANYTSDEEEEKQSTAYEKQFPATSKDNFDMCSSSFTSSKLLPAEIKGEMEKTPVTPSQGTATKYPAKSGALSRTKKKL
* = called active by the depositor; ? = inconclusive; nt = not tested or not shown.

SMILES	NOMO-1 viab	PD-1 reversal	STK33 kin inh
O=C(CSc1nnc(-c2cccs2)n1-c1ccccc1)c1ccc(Br)cc1	14	1	4
N#Cc1c(C(F)(F)F)cc(-c2cccs2)nc1SCC(=O)Nc1sc2c(c1C#N)CCC2	74	-2	0
C[C@@H]1CN([C@H](C)CO)C(=O)c2cc(NC(=O)Nc3cccc4ccccc34)ccc2O[C@H]1CN(C)Cc1ccc(Oc2ccccc2)cc1	109*	-9	6
Cc1cccc(C)c1OCC(=O)Nc1ccc(O)cc1C(=O)O	-9	1	-4
C=C1C2CCC3C(CCC4[C@]3(C)CCC[C@]4(C)C(=O)O)(C2)C1OC(=O)/C(C)=C\C (stereo not given in full)	nt	nt	-16
C[C@@H]1CN([C@H](C)CO)C(=O)c2cc(NS(=O)(=O)c3ccc(Cl)cc3)ccc2O[C@H]1CN(C)Cc1ccc(Cl)c(Cl)c1	19	-2	1
C[C@H]1CN([C@@H](C)CO)C(=O)Cc2cc(NS(=O)(=O)c3ccc(Cl)cc3)ccc2O[C@@H]1CN(C)Cc1ccccc1	107*	-3	-4
C[C@@H]1CN([C@@H](C)CO)C(=O)c2cccc(NC(=O)CCCCCC(=O)Nc3ccccc3N)c2O[C@@H]1CN(C)Cc1ccc2c(c1)OCO2	?	-1	nt
Nc1cc(C(F)(F)F)ccc1Oc1ccc(C2CCCCC2)cc1	113*	-5	nt
Cc1cc(C(=O)Nc2cccc3c2O[C@@H](CN(C)Cc2ccc(Cl)c(Cl)c2)[C@@H](C)CN([C@H](C)CO)C3=O)n(C)n1	92*	-6	nt
C[C@@H]1CN([C@@H](C)CO)C(=O)c2cccc(NS(=O)(=O)c3ccccc3)c2O[C@@H]1CN(C)CC1CCCCC1	29	1	nt
CC(C)(C)c1ccc(OCC(O)Cn2cnc3ccccc32)cc1 (stereo not given)	93*	nt	-1
C[C@H](CO)N1C[C@H](C)[C@@H](CN(C)Cc2ccc(C(F)(F)F)cc2)Oc2ccc(NC(=O)Nc3ccc(F)cc3)cc2C1=O	119*	-1	nt
C[C@]12CC[C@H](O)CC1=CCC1C2CC[C@@]2(C)C1CC[C@@H]2C(=O)CO (stereo not given in full)	5	2	2
C[C@@H]1CN([C@H](C)CO)C(=O)c2cccc(NC(=O)Nc3ccc(F)cc3)c2O[C@H]1CN(C)Cc1ccccc1	100*	-6	nt
C[C@H]1CN([C@@H](C)CO)C(=O)Cc2cc(NS(=O)(=O)c3ccccc3)ccc2O[C@@H]1CN(C)Cc1ccccc1	31	1	0
C[C@H](CO)N1C[C@H](C)[C@H](CN(C)Cc2ccc(Oc3ccccc3)cc2)Oc2ccc(NC(=O)C3CCCCC3)cc2CC1=O	48	-2	6
CC(C)NC(=O)Nc1ccc2c(c1)CC(=O)N([C@H](C)CO)C[C@H](C)[C@H](CN(C)S(=O)(=O)c1ccc(Cl)cc1)O2	24	nt	0
COc1ccc(-c2cc(=O)c3ccccc3o2)cc1	23	nt	8
CNC(=O)CN(c1ccc(C)cc1)S(=O)(=O)c1ccc(Cl)cc1	34	2	-1
CC(C)N(C(=O)Cn1c2ccccc2c2nc3ccccc3nc21)c1ccccc1	8	1	nt
N#Cc1c(N)[nH]c(=S)c(C(N)=O)c1-c1cccc(Br)c1	?	-66	-7
C[C@@H]1CN([C@H](C)CO)C(=O)c2cccc(NC(=O)Nc3ccccc3)c2O[C@@H]1CN(C)Cc1ccc(C(F)(F)F)cc1	38	1	nt
C[C@H](CO)N1C[C@H](C)[C@@H](CN(C)Cc2ccc(C(F)(F)F)cc2)Oc2ccc(NC(=O)Nc3ccc(C(F)(F)F)cc3)cc2C1=O	130*	nt	nt
C[C@H](CO)N1C[C@H](C)[C@@H](CN(C)S(=O)(=O)c2cccs2)Oc2c(NC(=O)Nc3ccc(C(F)(F)F)cc3)cccc2C1=O	45	2	nt
SMILES	NOMO-1 viab	PD-1 reversal	STK33 kin inh
C[C@@H]1CCCCO[C@@H](CN(C)Cc2ccncc2)[C@@H](C)CN([C@H](C)CO)C(=O)c2cc(NC(=O)Nc3ccc(F)cc3)ccc2O1	-6	nt	-2
C[C@@H]1CN([C@H](C)CO)C(=O)Cc2cc(NC(=O)Nc3cccc4ccccc34)ccc2O[C@@H]1CN(C)Cc1ccc(Cl)c(Cl)c1	115*	-1	1
O=C(CSc1nnc(-c2cccs2)n1-c1cccc(C(F)(F)F)c1)c1ccc(F)cc1	28	-4	-4
Cc1c(C#N)c(Sc2ccccc2NC(=O)c2ccccc2)nc2ccccc12	29	-1	nt
CC(=O)Nc1ccc(-c2nnc(SCC(=O)Nc3cccc(C(F)(F)F)c3)n2C)cc1	15	3	0
CCOC(=O)C1=C(C)Nc2ncnn2C1c1ccco1 (stereo not given)	12	0	-1
COc1ccc(SCC(=O)Nc2ccccn2)cc1	11	1	nt
CC1(C)CC[C@]2(C(=O)O[C@@H]3O[C@H](CO)[C@@H](O)[C@H](O)[C@H]3O)CC[C@]3(C)C(=CCC4[C@@]5(C)C[C@@H](O)[C@H](O)[C@@](C)(COC(=O)c6cc(O)c(O)c(O)c6)C5[C@H](O)C[C@]43C)[C@@H]2C1 (stereo not given in full)	109*	-1	9
CCN(CC)CC(O)Cn1c(C)c(-c2ccccc2)c2cc([N+](=O)[O-])ccc21 (stereo not given)	94*	nt	5
O=C1c2ccccc2C(=O)N1CCc1nc2ccccc2c(=O)n1Cc1ccccc1	33	nt	-1
COc1c(O[C@@H]2O[C@H](CO)[C@@H](O)[C@H](O)[C@H]2O)cc2oc(-c3ccc(O)cc3)cc(=O)c2c1O	84*	0	19
Cc1cc2nc(Sc3c([N+](=O)[O-])nc(C)n3Cc3ccccc3)[nH]c2cc1C	107*	-15	0
C[C@@H]1CN([C@H](C)CO)C(=O)c2cc(NC(=O)Nc3ccc(C(F)(F)F)cc3)ccc2O[C@@H]1CN(C)Cc1ccc(C(F)(F)F)cc1	115*	-6	nt
Cc1noc(C)c1NC(=O)Nc1ccc2c(c1)CC(=O)N([C@@H](C)CO)C[C@@H](C)[C@@H](CN(C)S(=O)(=O)c1cccs1)O2	19	1	-3
C[C@@H]1CN([C@@H](C)CO)C(=O)Cc2cc(NS(=O)(=O)c3ccccc3)ccc2O[C@@H]1CN(C)Cc1ccc(C(F)(F)F)cc1	11	nt	6
COc1ccc(S(=O)(=O)Nc2ccc3c(c2)C(=O)N([C@@H](C)CO)C[C@H](C)[C@@H](CN(C)Cc2ccc(C(=O)Nc4ccccc4N)cc2)O3)cc1	33	0	nt
C[C@H]1CN([C@@H](C)CO)C(=O)c2cccc(NC(=O)Nc3ccc(F)cc3)c2O[C@H]1CN(C)Cc1ccc(C(=O)O)cc1	19	2	nt
c1ccc2[nH]c(CCc3nc4ccccc4[nH]3)nc2c1	nt	nt	1
O=C(CNS(=O)(=O)c1ccc(Cl)cc1)Nc1cccc([N+](=O)[O-])c1	21	nt	-5
Cc1cc(C(=O)Nc2cccc3c2O[C@H](CN(C)S(=O)(=O)c2cn(C)cn2)[C@@H](C)CN([C@H](C)CO)C3=O)n(C)n1	13	nt	0
Cc1noc(C)c1NC(=O)N(C)C[C@H]1Oc2ccc(NC(=O)Nc3ccc(C(F)(F)F)cc3)cc2C(=O)N([C@H](C)CO)C[C@H]1C	-2	-2	nt
Cc1ccc(S(=O)(=O)N(C)C[C@@H]2Oc3ccc(NC(=O)Nc4ccccc4)cc3CC(=O)N([C@H](C)CO)C[C@@H]2C)cc1	100*	nt	nt
Cc1ccc(S(=O)(=O)N(C)C[C@@H]2Oc3ccc(NS(=O)(=O)c4cn(C)cn4)cc3CC(=O)N([C@H](C)CO)C[C@H]2C)cc1	14	1	-3
C[C@@H]1CN([C@@H](C)CO)C(=O)c2cc(NC(=O)Nc3ccc(C(F)(F)F)cc3)ccc2O[C@H]1CN(C)Cc1ccccc1	96*	-3	3
